Drawing on PubChem BioAssay (NCI), this text covers growth inhibition for 8 compounds.

The experiment is described as follows: NCI Yeast Anticancer Drug Screen. Data for the rad52 strain (AID 147).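 Note: 0% = growth of vehicle-treated control cultures.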 As to conditions: S. cerevisiae rad52 mutant growth inhibition, stronger effect = higher value. As to the method: Growth inhibition of yeast strains with defined genetic alterations is measured as a screen for potential anti-cancer activity. Selected strains with alterations in DNA damage repair or cell cycle control were exposed to compounds and growth inhibition was measured relative to vehicle treated controls. The strain used in this assay is rad52

About 79,000 compounds went through this panel and 15% of them were active in at least one assay; those are over-represented in the sample as a whole. Unmarked numbers belong to inactive results. The source made the active and inactive calls. Cut-off read from the data, not from the text of the source: active = growth inhibition above about 70%; inactive = the rest.

For `CCCCC1=NNC(=O)C1`, the growth inhibition was 2% (at 1.2 µM); 4% (at 3.7 µM); 0% (at 11.0 µM); 7% (at 33.0 µM); 15% (at 100.0 µM).

`S=c1[nH]c2c(Cl)c(Cl)c(Cl)c(Cl)c2[nH]1`: the growth inhibition reads like this: (at 1.2 µM) 13%; (at 3.7 µM) 6%; (at 11.0 µM) 45%; (at 33.0 µM) 97% (active); (at 100.0 µM) 94% (active).

In the case of `S=C1SCN(CCc2ccccc2)CN1CCc1ccccc1`, the growth inhibition runs as follows: (at 1.2 µM) 12%; (at 3.7 µM) 21%; (at 11.0 µM) 46%; (at 33.0 µM) 63%; (at 100.0 µM) 46%.

Consider `O=C(CNS(=O)(=O)Cc1ccccc1)NNc1ccccc1`, for which the growth inhibition is, setting by setting: (at 1.2 µM) -1%; (at 3.7 µM) 2%; (at 11.0 µM) 12%; (at 33.0 µM) 35%; (at 100.0 µM) 44%.

Turning to `COc1ccc(SCc2cc(OC)ccc2OC)cc1`, the growth inhibition (at 1.2 µM) was 0%; the growth inhibition (at 3.7 µM) was 2%; the growth inhibition (at 11.0 µM) is 4%; the growth inhibition (at 33.0 µM) was 3%; the growth inhibition (at 100.0 µM) is 3%.

Take `Nc1nc(N)c2cc(Sc3ccc4ccccc4c3)ccc2n1`: the growth inhibition was 28% (at 1.2 µM); 69% (at 3.7 µM); 92% (active) (at 11.0 µM); 96% (active) (at 33.0 µM); 92% (active) (at 100.0 µM).

As for `S=P(N1CC1)(N1CC1)N1CC1`, the growth inhibition (at 1.2 µM) was -1%; the growth inhibition (at 3.7 µM) was 2%; the growth inhibition (at 11.0 µM) is 3%; the growth inhibition (at 33.0 µM) was 4%; the growth inhibition (at 100.0 µM) is 16%.

In the case of `CC(=O)O[C@H]1C(=O)[C@@]2(C)[C@H]([C@H](OC(=O)c3ccccc3)[C@]3(O)C[C@H](OC(=O)[C@H](O)[C@@H](NC(=O)c4ccccc4)c4ccccc4)C(C)=C1C3(C)C)[C@]1(OC(C)=O)CO[C@@H]1C[C@@H]2O`, the growth inhibition is, setting by setting: (at 1.2 µM) 0%; (at 3.7 µM) 0%; (at 11.0 µM) 1%; (at 33.0 µM) 1%; (at 100.0 µM) 0%.
